Reference: the supplement of paper PMC8975748
Counter-ions that a name gives are not always drawn.

What follows are compounds tested on Saccharomyces cerevisiae BY4741 SeMeCo community (assay: z-score of subpopulation abundance vs DMSO median, subpopulation auxotrophic for M; higher = larger share of this subpopulation than in DMSO controls). Details: 10 µM; 24 h; SM minimal medium; subpopulation (auxotrophy): M.
Protocol: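 Fluorescent four-plasmid SeMeCo (self-establishing metabolically cooperating S. cerevisiae BY4741 community; plasmids pH-mRuby2, pL-mWasabi, pU-eCFP, pM-TagRFP657) was grown 24 h in minimal SM medium with each Selleck FDA-approved drug at 10 µM in 384-well plates. Cells were fixed and imaged by high-content confocal microscopy. For each auxotrophic subpopulation (and the prototroph), a z-score gives the deviation from the DMSO vehicle-control population median.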

Row | Compound | z-score of subpopulation abundance
1 | COc1ccc(C=O)cc1 [p-Anisaldehyde] | -1.36
2 | CN1[C@@H]2C[C@@H](OC(=O)[C@H](CO)c3ccccc3)C[C@H]1[C@@H]1O[C@@H]12 [Scopolamine HBr trihydrate] | -0.97
3 | C=CC[C@]1(O)CC[C@H]2[C@@H]3CCC4=CC(=O)CCC4=C3C=C[C@@]21C [Altrenogest] | 0.62
4 | CC(NC(C)(C)C)C(=O)c1cccc(Cl)c1 (centres undefined) [Amfebutamone (Bupropion) HCl] | 0.97
5 | Oc1cccc2cccnc12 [8-Hydroxyquinoline] | 1.04
6 | N#Cc1nn(-c2c(Cl)cc(C(F)(F)F)cc2Cl)c(N)c1[S+]([O-])C(F)(F)F (centres undefined) [Fipronil] | -1.13
7 | COc1ccc2c3c([nH]c2c1)C(C)=NCC3 [Harmaline] | 5.54
8 | CN1[C@@H]2CC[C@H]1C[C@@H](OC(=O)[C@H](CO)c1ccccc1)C2 [Hyoscyamine] | -0.65
9 | O=C(O[C@H]1C[C@H]2CC[C@@H](C1)[N+]21CCCC1)C(O)(c1ccccc1)c1ccccc1 [Trospium chloride] | 0.12
10 | Cc1cc(O)ccc1Cl [Chlorocresol] | 1.26
11 | CN1C(=O)COc2c(C(=O)NC3CN4CCC3CC4)cc(Cl)cc21 (centres undefined) [Azasetron HCl] | 1.59
12 | Nc1ccncc1 [4-Aminopyridine] | 0.04
13 | CC[N+](C)(CC)CCOC(=O)C(O)(c1ccccc1)c1ccccc1 [Methylbenactyzine Bromide] | 0.22
14 | C#C[C@]1(O)C=C[C@H]2[C@@H]3CCC4=CC(=O)CC[C@@H]4[C@H]3CC[C@@]21CC [Gestodene] | 0.43
15 | CN(C)[C@@H]1C(=O)C(C(N)=O)=C(O)[C@@]2(O)C(=O)C3=C(O)c4c(O)ccc(Cl)c4[C@@](C)(O)[C@H]3C[C@@H]12 [Chlortetracycline HCl] | 0.04
16 | CN(C)C(=O)Oc1ccc[n+](C)c1 [Pyridostigmine Bromide] | 0.47
17 | CC(C)N(CCC(C(N)=O)(c1ccccc1)c1ccccn1)C(C)C (centres undefined) [Disopyramide] | -0.53

Row | Compound | z-score of subpopulation abundance
18 | O=c1cccc2n1C[C@@H]1CNC[C@H]2C1 [Cytisine] | -0.43
19 | C=CCN1C[C@H](C(=O)N(CCCN(C)C)C(=O)NCC)C[C@@H]2c3cccc4[nH]cc(c34)C[C@H]21 [Cabergoline] | -0.27
20 | CCCCCCCCCCCCCCCC[n+]1ccccc1 [Cetylpyridinium Chloride] | -6.34
21 | C=CN1CCCC1=O.II [Povidone iodine] | -0.79
22 | CC(=O)OCC1=C(C(=O)O)N2C(=O)C(N)C2SC1 (centres undefined) [7-Aminocephalosporanic acid] | -0.97
23 | CN(C)[C@@H]1C(=O)C(C(N)=O)=C(O)[C@@]2(O)C(=O)C3=C(O)c4c(O)cccc4[C@@](C)(O)[C@H]3C[C@@H]12 [Tetracycline HCl] | -0.05
24 | CCC1=C[C@H]2CN3CCc4c([nH]c5ccccc45)[C@](C(=O)OC)(C2)[C@H]13 [Catharanthine] | -0.42
25 | C=C(C)[C@H]1Cc2c(ccc3c2O[C@@H]2COc4cc(OC)c(OC)cc4[C@@H]2C3=O)O1 [Rotenone (Barbasco)] | 0.37
26 | C[C@H]1O[C@H](O[C@H]2[C@H](O)[C@@H](O)[C@@H](O)[C@H](O)[C@@H]2O)[C@@H](N)C[C@@H]1NC(=N)C(=O)O [Kasugamycin hydrochloride] | -0.97
27 | CC(C)(O)C(Cl)(Cl)Cl [Chlorobutanol] | 0.1
28 | C[C@@H]1O[C@@H](O[C@H]2C[C@@H](O)[C@]3(CO)[C@H]4[C@H](O)C[C@]5(C)[C@@H](C6=CC(=O)OC6)CC[C@]5(O)[C@@H]4CC[C@]3(O)C2)[C@H](O)[C@H](O)[C@H]1O [Ouabain] | -0.73
29 | COc1ccc(C(CN(C)C)C2(O)CCCCC2)cc1 (centres undefined) [Venlafaxine HCl] | 0.68
30 | CCN(CC)CCOC(=O)C(O)(c1ccccc1)c1ccccc1 [Benactyzine hydrochloride] | -1.19
31 | CN(C)[C@@H]1C(=O)C(C(N)=O)=C(O)[C@@]2(O)C(=O)C3=C(O)c4c(O)cccc4[C@@](C)(O)[C@H]3[C@H](O)[C@@H]12 [Oxytetracycline (Terramycin)] | -0.79
32 | CC[C@@H](C(N)=O)N1CCCC1=O [Levetiracetam] | 0.08
33 | CC(=O)O[C@H]1C[C@@H]2CC[C@@H]3[C@H](CC[C@@]4(C)[C@H]3C[C@H]([N+]3(C)CCCCC3)[C@@H]4OC(C)=O)[C@@]2(C)C[C@@H]1[N+]1(C)CCCCC1 [Pancuronium dibromide] | -1.46
34 | CC[C@H]1CN2CC[C@]3(C(=O)Nc4ccccc43)[C@@H]2C[C@@H]1/C(=C\OC)C(=O)OC [Rhynchophylline] | -0.68
